# Laboratory results reported in the supplement of paper PMC8728848.
# The entries come from a sample that favours the strongest signals as a whole.
# How the values were obtained:
# Test in all cases: glycan array binding signal (z-score within array); higher = stronger binding
# Settings in all cases: glycan notation: IUPAC condensed, linker removed; mutation: E227G
# [1] = target: GalNAc3S(b1-4)[Fuc(a1-3)]GlcNAc
# In short: (§1)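 Glycan array data were curated from 3228 arrays in the Consortium for Functional Glycomics database and kept only where the protein sequence was available. Glycan names were converted to IUPAC-condensed notation, and columns mapping to the same glycan were averaged. The binding signal is a within-array Z-score, averaged across arrays of the same protein sequence at different concentrations or buffers and across linkers. Negative Z-scores can be read as non-binding.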
# [2] = target: Glc(a1-4)Glc
# In short: as §1
# [3] = target: GlcA(b1-3)Gal
# In short: as §1
# [4] = target: GlcNAc(b1-2)Man(a1-3)[GlcNAc(b1-4)][GlcNAc(b1-2)Man(a1-6)]Man(b1-4)GlcNAc(b1-4)[Fuc(a1-6)]GlcNAc
# In short: as §1
# [5] = target: GlcNAc(b1-3)Gal(b1-4)Glc
# In short: as §1
# [6] = target: GlcNAc(b1-3)Gal(b1-4)GlcNAc(b1-3)Gal(b1-4)GlcNAc(b1-2)Man(a1-3)[GlcNAc(b1-3)Gal(b1-4)GlcNAc(b1-3)Gal(b1-4)GlcNAc(b1-2)Man(a1-6)]Man(b1-4)GlcNAc(b1-4)[Fuc(a1-6)]GlcNAc
# In short: as §1
# [7] = target: GlcNAc(b1-3)Gal(b1-4)GlcNAc(b1-3)GalNAc
# In short: as §1
# [8] = target: GlcNAc(b1-3)Gal(b1-4)GlcNAc(b1-6)[GlcNAc(b1-3)]Gal(b1-4)GlcNAc
# In short: as §1
# [9] = target: GlcNAc(b1-4)Gal(b1-4)GlcNAc
# In short: as §1
# [10] = target: GlcNAc(b1-4)GlcNAc(b1-4)GlcNAc
# In short: as §1
# [11] = target: GlcNAc(b1-4)GlcNAc(b1-4)GlcNAc(b1-4)GlcNAc(b1-4)GlcNAc
# In short: as §1
# [12] = target: GlcNAc(b1-6)GalNAc
# In short: as §1
# [13] = target: Kdn(a2-3)Gal(b1-4)[Fuc(a1-3)]GlcNAc
# In short: as §1
# [14] = target: Man(a1-2)Man(a1-3)[Man(a1-2)Man(a1-6)]Man
# In short: as §1
# [15] = target: Man(a1-2)Man(a1-3)[Man(a1-6)]Man(a1-6)[Man(a1-2)Man(a1-3)]Man(b1-4)GlcNAc(b1-4)GlcNAc
# In short: as §1
# [16] = target: Man(a1-3)[Man(a1-6)]Man
# In short: as §1
# [17] = target: Man(a1-3)[Man(a1-6)]Man(a1-6)[Man(a1-3)]Man
# In short: as §1
# [18] = target: Neu5Ac(a2-3)Gal
# In short: as §1
# [19] = target: Neu5Ac(a2-3)Gal(b1-3)GlcNAc(b1-2)Man(a1-3)[Neu5Ac(a2-3)Gal(b1-3)GlcNAc(b1-2)Man(a1-6)]Man(b1-4)GlcNAc(b1-4)GlcNAc
# In short: as §1
# [20] = target: Neu5Ac(a2-3)Gal(b1-3)GlcNAc(b1-3)Gal(b1-4)GlcNAc
# In short: as §1
# [21] = target: Neu5Ac(a2-3)Gal(b1-4)GlcNAc
# In short: as §1
# [22] = target: Neu5Ac(a2-3)Gal(b1-4)GlcNAc(b1-2)Man(a1-3)[Neu5Ac(a2-3)Gal(b1-4)GlcNAc(b1-2)Man(a1-6)]Man(b1-4)GlcNAc(b1-4)GlcNAc
# In short: as §1
# [23] = target: Neu5Ac(a2-3)Gal(b1-4)GlcNAc(b1-3)Gal(b1-4)GlcNAc(b1-2)Man(a1-3)[Neu5Ac(a2-3)Gal(b1-4)GlcNAc(b1-3)Gal(b1-4)GlcNAc(b1-2)Man(a1-6)]Man(b1-4)GlcNAc(b1-4)GlcNAc
# In short: as §1
# [24] = target: Neu5Ac(a2-3)Gal(b1-4)[Fuc(a1-3)]GlcNAc(b1-3)Gal(b1-4)GlcNAc
# In short: as §1
# [25] = target: Neu5Ac(a2-3)Gal(b1-4)[Fuc(a1-3)]GlcNAc(b1-6)[Gal(b1-3)]GalNAc
# In short: as §1
# [26] = target: Neu5Ac(a2-3)[GalNAc(b1-4)]Gal(b1-4)GlcNAc
# In short: as §1
# [27] = target: Neu5Ac(a2-6)Gal(b1-4)GlcNAc(b1-2)Man(a1-3)[Gal(b1-4)GlcNAc(b1-2)Man(a1-6)]Man(b1-4)GlcNAc(b1-4)GlcNAc
# In short: as §1
# [28] = target: Neu5Ac(a2-6)Gal(b1-4)GlcNAc(b1-2)[Neu5Ac(a2-6)Gal(b1-4)GlcNAc(b1-4)]Man(a1-3)[GlcNAc(b1-4)][Neu5Ac(a2-6)Gal(b1-4)GlcNAc(b1-4)Man(a1-6)]Man(b1-4)GlcNAc(b1-4)GlcNAc
# In short: as §1
# [29] = target: Neu5Ac(a2-8)Neu5Ac
# In short: as §1
# [30] = target: Neu5Ac(a2-8)Neu5Ac(a2-3)[Gal(b1-3)GalNAc(b1-4)]Gal(b1-4)Glc
# In short: as §1
# [31] = target: Neu5Ac(a2-8)Neu5Ac(a2-8)Neu5Ac
# In short: as §1
# [32] = target: Neu5Ac9Ac(a2-3)Gal(b1-3)GlcNAc
# In short: as §1
# [33] = target: Neu5Gc(a2-6)Gal(b1-4)GlcNAc
# In short: as §1
# [34] = target: Neu5Gc(a2-8)Neu5Ac(a2-3)Gal(b1-4)GlcNAc
# In short: as §1
binder,measurement,setting,value
"Epa1-NP-mutant-E227G (Candida glabrata), Q6VBJ0 (protein) MILNPALFLNKCVCIYTTLILLLLTNGGYATSSNDISLASKDPTTFPLGCSPDITTPKKGLSMELYSYDFRKKGSYPCWDAAYLDPNYPRTGYKSHRLLAKVDGVTGNINFYYHATKGCTPQLGHLPASYNYPKPLTMTNFTMLLYGYFRPKVTGFHTFTISADDLLFVNFGAGNAFDCCRRDSSADHFGNYQAYAIWGSKTAKDELTVHLDAGVYYPIRLFYNNRGYDGALSFTFKTESNENTVSDFSEYFFSLDDTEEGCPGLISYDSSCASVKTSKIIGIDYHTETPNENLVPITKTIYHLGIPCTGTTTTPLCGSGFYDPLANKCVTINTSSTSSVTKTTSHTTSKEVSFHSSISSQKTLIPKSIPSPYGPIKSQSIPTEMETSSEISSSEYAFSDVISTPSHSPYTKKHSSLNSSSYTSTVIHSLTSYSISQGIFSTSLSEQNITSKSSTDKFSTATSMSNNITQSSIIISQFSTNNENYTTTSMHTSSDKISTETLNNSISTTTSILFSNSSTILKNNTTIISSDKDTHYHPVNPTIVCSTNKTEIICASITQPSISNSNNHWSSSVLKFNSTTVRSTLPSSAGSNETSINVPFSSSTESNTSTSSTSTSNSKMVRSTLPSSAGSNETSISVPFSSSTESNTSTSSTSTSNSKMVRSTLPSSAGSNETSINVPFSSSTESNTSTSSTSTSNSKTVRSTPFSSAGIIMTSLSQRNNKSASSYASSNSKCYNTADSCRKVHSTPSYLLTSSYTSEGVDYDCSLVSTKLKINDTNCVNNKHTTKSCLKTSVTTTIPTLEIKTARKSSSNTIGLHSYPTSSPNKSISSAPIIGYISSFKTIKTASPSYQTSDLTTITTITSLNNPGSTAVENTHESNDKSRKTSSNDISSKHSVIKETKDAVESSNKSHQTNTLKCSSIIIASSSHNSYESLGGTTLTLTLSKVYSPQNNDTLPFLEISEVNPSRTVLPESSKMMQYLTSTEERNKTARNTIATNIVSISTFHFEGEGNAIRMGYTQLLLMLIGIIVMNIGT",glycan array binding signal (z-score),[1],-0.117
same,glycan array binding signal (z-score),[2],-0.175
same,glycan array binding signal (z-score),[3],-0.114
same,glycan array binding signal (z-score),[4],-0.217
same,glycan array binding signal (z-score),[5],-0.256
same,glycan array binding signal (z-score),[6],0.132
same,glycan array binding signal (z-score),[7],-0.16
same,glycan array binding signal (z-score),[8],-0.203
same,glycan array binding signal (z-score),[9],-0.157
same,glycan array binding signal (z-score),[10],-0.161
same,glycan array binding signal (z-score),[11],-0.177
same,glycan array binding signal (z-score),[12],-0.071
same,glycan array binding signal (z-score),[13],-0.097
same,glycan array binding signal (z-score),[14],-0.26
same,glycan array binding signal (z-score),[15],-0.291
same,glycan array binding signal (z-score),[16],-0.126
same,glycan array binding signal (z-score),[17],-0.162
same,glycan array binding signal (z-score),[18],-0.003
same,glycan array binding signal (z-score),[19],0.018
same,glycan array binding signal (z-score),[20],-0.256
same,glycan array binding signal (z-score),[21],-0.195
same,glycan array binding signal (z-score),[22],-0.236
same,glycan array binding signal (z-score),[23],-0.191
same,glycan array binding signal (z-score),[24],-0.14
same,glycan array binding signal (z-score),[25],-0.043
same,glycan array binding signal (z-score),[26],-0.209
same,glycan array binding signal (z-score),[27],-0.187
same,glycan array binding signal (z-score),[28],-0.059
same,glycan array binding signal (z-score),[29],-0.302
same,glycan array binding signal (z-score),[30],0.176
same,glycan array binding signal (z-score),[31],-0.128
same,glycan array binding signal (z-score),[32],-0.253
same,glycan array binding signal (z-score),[33],-0.199
same,glycan array binding signal (z-score),[34],-0.226
